# Test results reported in PubChem BioAssay (EPA / NIEHS).
# Results filed as inconclusive are left out. Active and inactive are the calls of the source. Rule for the calls, unless noted: active = hit-call score of the fitted dose curve at least 0.9, where 1 is the maximum; inactive = score below 0.9.
# Assays:
# [1] = molecular target: Paired box protein Pax-6 (Homo sapiens) (UniProt P26367); test: ATG_Pax6_CIS: Attagene CIS-FACTORIAL HepG2 Assay for human Paired Box 6 (PAX6) (AID 2282956); conditions: HepG2 CIS-FACTORIAL PAX6 reporter transcription, RNA readout; actives raise or lower the signal
# Sequence of Paired box protein Pax-6 (Homo sapiens) (P26367 whole entry, looked up): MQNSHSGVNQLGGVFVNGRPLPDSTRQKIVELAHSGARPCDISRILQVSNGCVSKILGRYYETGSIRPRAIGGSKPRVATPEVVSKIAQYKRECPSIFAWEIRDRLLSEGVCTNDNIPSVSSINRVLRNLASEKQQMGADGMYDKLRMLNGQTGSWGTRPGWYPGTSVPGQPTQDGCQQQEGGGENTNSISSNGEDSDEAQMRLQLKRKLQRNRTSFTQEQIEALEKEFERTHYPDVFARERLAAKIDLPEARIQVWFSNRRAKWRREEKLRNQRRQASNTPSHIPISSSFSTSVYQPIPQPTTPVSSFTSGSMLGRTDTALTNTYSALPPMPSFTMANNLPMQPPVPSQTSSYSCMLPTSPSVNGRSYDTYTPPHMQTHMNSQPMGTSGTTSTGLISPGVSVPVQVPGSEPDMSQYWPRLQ
# How it was run: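 Readout: reporter transcript fluorescence after RT-PCR and capillary electrophoresis. Cells: HepG2, transiently transfected with cis-regulated MRTUs. Exposure 24 h. Gain or loss of signal fitted bidirectionally relative to DMSO.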
# [2] = ATG_PXRE_CIS: Attagene CIS-FACTORIAL HepG2 Assay for human Pregnane X Receptor Element (PXRE) (AID 2282957); conditions: HepG2 Attagene CIS-FACTORIAL PXRE reporter, mRNA; actives raise or lower the signal
# How it was run: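 Bidirectional activity, baselined to DMSO, derived from reporter mRNA fluorescence (RT-PCR plus capillary electrophoresis) in HepG2 cells bearing cis-promoter reporter units, 24 h exposure.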
# [3] = ATG_PPRE_CIS: Attagene CIS-FACTORIAL HepG2 Assay for human Peroxisome Proliferator-activated Response Element (PPRE) (AID 2282958); conditions: HepG2 PPRE cis-element reporter, Attagene transcription factor profiling; actives raise or lower the signal
# How it was run: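 Read-out: fluorescent reporter mRNA fragments resolved by capillary electrophoresis after RT-PCR. HepG2 cells carried transiently transfected PPRE-driven cis reporter constructs and were dosed for 24 h; gain or loss of signal fitted relative to DMSO.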
# [4] = ATG_RORE_CIS: Attagene CIS-FACTORIAL HepG2 Assay for human RAR-related Orphan Receptor Element (RORE) (AID 2282959); conditions: HepG2 Attagene cis-factorial RORE reporter, mRNA; actives raise or lower the signal
# How it was run: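 Readout: fluorescent reporter mRNA by RT-PCR plus capillary electrophoresis, 24 h after dosing transfected HepG2 cells. Endogenous transcription factor activity on a cis promoter element is measured. Gain or loss of signal fitted against DMSO.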
# [5] = ATG_Sox_CIS: Attagene CIS-FACTORIAL HepG2 Assay for human SRY-box transcription factor (SOX) (AID 2282960); conditions: HepG2 Attagene cis-factorial SOX reporter, mRNA; actives raise or lower the signal
# How it was run: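 Read-out: fluorescent RT-PCR products of SOX1-linked reporter transcripts resolved by capillary electrophoresis, fitted bidirectionally against DMSO. Transiently transfected HepG2 cells, 24 h after chemical exposure, endogenous transcription factor activity.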
# [6] = molecular target: Transcription factor Sp1 (Homo sapiens) (UniProt P08047); test: ATG_Sp1_CIS: Attagene CIS-FACTORIAL HepG2 Assay for human Specificity Protein 1 (Sp1) (AID 2282961); conditions: HepG2 Sp1 cis-reporter transcription, actives raise or lower the signal
# Sequence of Transcription factor Sp1 (Homo sapiens) (P08047 whole entry, looked up): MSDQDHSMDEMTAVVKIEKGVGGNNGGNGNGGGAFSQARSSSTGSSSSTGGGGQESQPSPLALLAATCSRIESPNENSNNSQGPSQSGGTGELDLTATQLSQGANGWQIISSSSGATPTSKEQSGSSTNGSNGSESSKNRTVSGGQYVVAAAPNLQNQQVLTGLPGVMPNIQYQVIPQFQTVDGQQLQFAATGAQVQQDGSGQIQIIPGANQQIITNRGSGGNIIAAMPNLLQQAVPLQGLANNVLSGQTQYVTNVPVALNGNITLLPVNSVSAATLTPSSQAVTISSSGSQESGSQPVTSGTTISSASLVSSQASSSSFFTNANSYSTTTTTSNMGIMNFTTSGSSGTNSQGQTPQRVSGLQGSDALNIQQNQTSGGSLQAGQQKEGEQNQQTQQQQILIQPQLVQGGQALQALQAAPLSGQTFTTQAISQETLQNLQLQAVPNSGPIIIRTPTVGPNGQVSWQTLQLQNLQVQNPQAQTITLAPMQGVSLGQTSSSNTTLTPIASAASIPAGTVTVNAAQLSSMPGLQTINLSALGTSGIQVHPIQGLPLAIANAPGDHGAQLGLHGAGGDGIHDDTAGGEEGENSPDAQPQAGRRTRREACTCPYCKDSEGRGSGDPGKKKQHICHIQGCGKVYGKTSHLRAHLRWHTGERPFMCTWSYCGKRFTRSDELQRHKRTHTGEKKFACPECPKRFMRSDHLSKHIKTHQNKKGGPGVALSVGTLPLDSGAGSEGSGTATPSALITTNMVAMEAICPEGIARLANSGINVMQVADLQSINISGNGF
# How it was run: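 Read-out: fluorescence of 6-FAM-labeled, HpaI-digested RT-PCR products separated by capillary electrophoresis. HepG2 cells carried transfected cis-element reporter units and were exposed to chemicals for 24 h; gain or loss of signal fitted relative to DMSO.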
# [7] = ATG_SREBP_CIS: Attagene CIS-FACTORIAL HepG2 Assay for human Sterol Regulatory Element Binding (SREBP) (AID 2282962); conditions: HepG2 Attagene cis-factorial SREBP reporter, mRNA; actives raise or lower the signal
# How it was run: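 Readout: fluorescent reporter-transcript peaks resolved by capillary electrophoresis after RT-PCR. Cells were human HepG2 carrying transfected cis-promoter reporter constructs, dosed for 24 h. Gain or loss of signal was fitted against DMSO controls.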
# [8] = ATG_TA_CIS: Attagene CIS-FACTORIAL HepG2 Assay for human TA Basal Promoter (AID 2282964); conditions: HepG2 Attagene CIS-factorial TA basal promoter reporter; actives raise or lower the signal
# How it was run: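 Transfected HepG2, 24 h compound exposure; RNA → RT-PCR → FAM primer extension → HpaI cut → CE fluorescence. Gain/loss-of-signal fitted against DMSO negative control. Background-control readout.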
# [9] = ATG_TCF_b_cat_CIS: Attagene CIS-FACTORIAL HepG2 Assay for human T-Cell-Factor with beta-catenin (TCF/b-cat) (AID 2282965); conditions: HepG2 TCF/beta-catenin cis-reporter transcription, actives raise or lower the signal
# How it was run: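 Using capillary electrophoresis as the read-out, labelled reporter cDNA fragments from transiently transfected HepG2 were sized and quantified. Exposure lasted 24 hours; activity in either direction was referenced to DMSO.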
# [10] = ATG_TAL_CIS: Attagene CIS-FACTORIAL HepG2 Assay for human TAL Basal Promoter (AID 2282966); conditions: HepG2 Attagene cis-factorial TAL promoter reporter; actives raise or lower the signal;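 note: background control endpoint measuring basal TAL promoter reporter mRNA not a specific factor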
# How it was run: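 Human hepatoma HepG2 cells, transfected with promoter-regulated reporter units, were treated 24 h. Reporter transcript levels, measured through RT-PCR and capillary electrophoresis, were fitted for gain or loss relative to DMSO.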
# [11] = ATG_TGFb_CIS: Attagene CIS-FACTORIAL HepG2 Assay for human Transforming Growth Factor (TGF) (AID 2282967); conditions: HepG2 Attagene CIS TGFb reporter, mRNA transcription; actives raise or lower the signal
# How it was run: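 Readout: fluorescently labeled reporter cDNA fragments resolved by capillary electrophoresis after RT-PCR. Transfected HepG2 cells dosed for 24 h; endogenous TF activity at TGFB1-linked cis element; gain or loss fitted relative to DMSO.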
# [12] = molecular target: Estrogen receptor (Homo sapiens) (UniProt P03372); test: ATG_ERa_TRANS: Attagene TRANS-FACTORIAL HepG2 Assay for human Estrogen Receptor alpha (ERa) (AID 2282970; active = hit-call score of the fitted dose curve at least 0.9, where 1 is the maximum); conditions: HepG2 Attagene TRANS ERa GAL4 reporter, mRNA
# Sequence of Estrogen receptor (Homo sapiens) (P03372 whole entry, looked up, the tested form may be a part): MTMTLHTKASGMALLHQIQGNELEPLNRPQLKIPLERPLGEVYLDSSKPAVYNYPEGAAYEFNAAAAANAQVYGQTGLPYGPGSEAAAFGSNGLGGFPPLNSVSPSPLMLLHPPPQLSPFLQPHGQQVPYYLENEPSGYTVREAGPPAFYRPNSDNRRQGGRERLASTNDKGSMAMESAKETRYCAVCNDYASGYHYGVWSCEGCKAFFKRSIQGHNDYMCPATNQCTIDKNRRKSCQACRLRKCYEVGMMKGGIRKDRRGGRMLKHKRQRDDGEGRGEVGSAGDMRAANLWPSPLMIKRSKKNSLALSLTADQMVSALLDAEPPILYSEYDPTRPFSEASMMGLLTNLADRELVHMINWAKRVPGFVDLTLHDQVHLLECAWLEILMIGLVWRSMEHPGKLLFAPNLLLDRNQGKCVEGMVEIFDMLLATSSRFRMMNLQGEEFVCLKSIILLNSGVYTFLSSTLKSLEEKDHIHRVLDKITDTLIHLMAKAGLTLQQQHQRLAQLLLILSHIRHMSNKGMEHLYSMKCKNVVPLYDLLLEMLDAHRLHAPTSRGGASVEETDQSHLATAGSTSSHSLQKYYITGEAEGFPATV
# How it was run: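 Signal derives from fluorescence of labelled reporter PCR fragments separated by capillary electrophoresis. HepG2 cells transiently carrying multiple GAL4-UAS reporter units were treated 24 hours, and induction above DMSO baseline was fitted as activity.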
# [13] = molecular target: X-box-binding protein 1 (Homo sapiens) (UniProt P17861); test: ATG_Xbp1_CIS: Attagene CIS-FACTORIAL HepG2 Assay for human X-box Binding Protein 1 (XBP1) (AID 2282972); conditions: HepG2 XBP1 cis-element reporter, Attagene multiplex; actives raise or lower the signal
# Sequence of X-box-binding protein 1 (Homo sapiens) (P17861 whole entry, looked up, the tested form may be a part): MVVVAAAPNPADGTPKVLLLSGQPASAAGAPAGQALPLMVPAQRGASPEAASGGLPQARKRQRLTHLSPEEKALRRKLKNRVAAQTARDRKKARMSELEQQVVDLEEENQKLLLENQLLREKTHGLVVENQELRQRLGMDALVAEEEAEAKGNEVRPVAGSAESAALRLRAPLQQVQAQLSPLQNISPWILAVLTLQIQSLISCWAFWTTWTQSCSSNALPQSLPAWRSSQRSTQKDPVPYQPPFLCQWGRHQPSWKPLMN
# How it was run: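 Read-out: fluorescent reporter mRNA fragments resolved by capillary electrophoresis after RT-PCR. Human HepG2 liver cells carried transfected cis-promoter reporter units and were exposed to chemicals for 24 hours. Gain or loss of signal fitted relative to DMSO baseline.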
# [14] = ATG_GAL4_TRANS: Attagene TRANS-FACTORIAL HepG2 Assay for GAL4 (Internal Marker) (AID 2282976; active = hit-call score of the fitted dose curve at least 0.9, where 1 is the maximum); conditions: HepG2 Attagene TRANS GAL4 internal marker reporter
# How it was run: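 Liver HepG2 line bearing multiplexed GAL4-UAS reporter constructs; 24 h chemical treatment. Transcripts were quantified as fluorescent fragments on capillary electrophoresis after RT-PCR and HpaI cut, with activity fitted upward from DMSO.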
# [15] = molecular target: Estrogen-related receptor gamma (Homo sapiens) (UniProt P62508); test: ATG_ERRg_TRANS: Attagene TRANS-FACTORIAL HepG2 Assay for human Estrogen-Related Receptor gamma (ERRg) (AID 2282977; active = hit-call score of the fitted dose curve at least 0.9, where 1 is the maximum;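 note: hits increase reporter signal over DMSO so potencies reflect activators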); conditions: HepG2 Attagene TRANS reporter, ERRg transactivation
# Sequence of Estrogen-related receptor gamma (Homo sapiens) (P62508 whole entry, looked up, the tested form may be a part): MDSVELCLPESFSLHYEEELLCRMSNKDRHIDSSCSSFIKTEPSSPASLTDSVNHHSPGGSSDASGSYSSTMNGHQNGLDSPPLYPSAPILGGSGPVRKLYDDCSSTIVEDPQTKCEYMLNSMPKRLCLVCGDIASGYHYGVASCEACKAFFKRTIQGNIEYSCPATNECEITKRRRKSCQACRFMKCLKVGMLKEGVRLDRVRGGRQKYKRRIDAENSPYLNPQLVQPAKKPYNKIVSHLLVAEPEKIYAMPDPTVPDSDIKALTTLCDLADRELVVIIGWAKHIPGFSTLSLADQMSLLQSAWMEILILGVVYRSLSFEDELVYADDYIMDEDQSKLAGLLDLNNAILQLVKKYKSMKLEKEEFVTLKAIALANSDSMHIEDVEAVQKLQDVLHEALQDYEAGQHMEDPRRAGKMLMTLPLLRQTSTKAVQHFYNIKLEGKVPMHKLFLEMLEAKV
# How it was run: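 Exogenous NR-Gal4 chimera activity was assessed in HepG2 cells bearing transfected GAL4-UAS reporters. After 24 h dosing, total RNA underwent RT-PCR, fluorescent primer extension and HpaI digestion before capillary electrophoresis, with gain of signal scored against DMSO.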
# [16] = molecular target: Signal transducer and activator of transcription 3 (Homo sapiens) (UniProt P40763); test: ATG_STAT3_CIS: Attagene CIS-FACTORIAL HepG2 Assay for human Signal Transducer and Activator of Transcription 3 (STAT3) (AID 2282963); conditions: HepG2, Attagene cis-factorial STAT3 reporter transcription; actives raise or lower the signal
# Sequence of Signal transducer and activator of transcription 3 (Homo sapiens) (P40763 whole entry, looked up): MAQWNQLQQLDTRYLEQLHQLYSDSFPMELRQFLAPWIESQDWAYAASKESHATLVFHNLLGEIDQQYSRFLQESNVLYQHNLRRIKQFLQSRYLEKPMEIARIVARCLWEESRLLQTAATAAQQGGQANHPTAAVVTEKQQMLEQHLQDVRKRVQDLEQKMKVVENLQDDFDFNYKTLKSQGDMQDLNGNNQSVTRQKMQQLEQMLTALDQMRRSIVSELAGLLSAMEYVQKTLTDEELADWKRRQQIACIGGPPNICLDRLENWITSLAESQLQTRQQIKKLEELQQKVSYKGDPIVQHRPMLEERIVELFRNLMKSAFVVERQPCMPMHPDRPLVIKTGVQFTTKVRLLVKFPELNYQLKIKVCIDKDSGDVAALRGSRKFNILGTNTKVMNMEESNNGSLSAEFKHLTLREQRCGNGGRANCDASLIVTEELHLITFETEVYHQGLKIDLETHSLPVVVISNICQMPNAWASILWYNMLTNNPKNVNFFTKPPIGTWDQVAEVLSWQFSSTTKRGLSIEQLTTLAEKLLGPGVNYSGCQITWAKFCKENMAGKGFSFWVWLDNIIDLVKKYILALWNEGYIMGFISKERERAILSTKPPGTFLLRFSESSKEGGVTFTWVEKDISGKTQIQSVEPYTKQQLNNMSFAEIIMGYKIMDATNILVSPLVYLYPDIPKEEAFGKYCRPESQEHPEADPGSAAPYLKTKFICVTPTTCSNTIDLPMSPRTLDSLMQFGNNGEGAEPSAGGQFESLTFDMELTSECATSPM
# How it was run: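 Uses human liver HepG2 transiently carrying cis-regulated reporter transcription units. Following 24 h dosing, reporter mRNA induction was detected by RT-PCR and capillary electrophoresis, analysed bidirectionally versus DMSO.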
# [17] = ATG_VDRE_CIS: Attagene CIS-FACTORIAL HepG2 Assay for human Vitamin D Receptor Element (VDRE) (AID 2282968); conditions: HepG2 VDRE cis-reporter transcription, actives raise or lower the signal
# How it was run: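 Transfected HepG2 reporter cells, chemical treatment 24 h. RNA isolated, cDNA amplified with reporter-specific primers, products analysed by capillary electrophoresis. Endpoint fitted in both directions versus DMSO.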
# [18] = molecular target: Nuclear receptor subfamily 1 group I member 3 (Homo sapiens) (UniProt Q14994); test: ATG_CAR_TRANS: Attagene TRANS-FACTORIAL HepG2 Assay for human Constitutive Androstane Receptor (CAR) (AID 2282969; active = hit-call score of the fitted dose curve at least 0.9, where 1 is the maximum;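 note: activators raise reporter mRNA above DMSO so AC50 marks induction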); conditions: HepG2 Attagene TRANS-FACTORIAL CAR reporter
# Sequence of Nuclear receptor subfamily 1 group I member 3 (Homo sapiens) (Q14994 whole entry, looked up, the tested form may be a part): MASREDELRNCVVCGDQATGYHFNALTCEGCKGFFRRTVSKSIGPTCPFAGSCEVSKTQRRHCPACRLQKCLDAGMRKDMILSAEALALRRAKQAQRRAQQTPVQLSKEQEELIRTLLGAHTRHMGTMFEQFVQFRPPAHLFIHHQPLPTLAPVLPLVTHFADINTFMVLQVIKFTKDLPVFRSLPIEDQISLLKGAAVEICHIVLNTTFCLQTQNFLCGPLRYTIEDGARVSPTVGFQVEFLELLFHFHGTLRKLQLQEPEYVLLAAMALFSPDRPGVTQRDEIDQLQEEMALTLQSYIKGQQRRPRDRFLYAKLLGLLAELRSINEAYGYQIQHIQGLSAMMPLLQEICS
# How it was run: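 Steps: transient transfection of HepG2 with multiple GAL4-UAS reporter units; 24 h compound incubation; RNA isolation, RT-PCR, 6-FAM primer extension, HpaI digest; capillary electrophoresis. Gain-of-signal relative to DMSO negative control.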
# [19] = molecular target: Steroid hormone receptor ERR1 (Homo sapiens) (UniProt P11474); test: ATG_ERRa_TRANS: Attagene TRANS-FACTORIAL HepG2 Assay for human Estrogen-Related Receptor alpha (ERRa) (AID 2282971; active = hit-call score of the fitted dose curve at least 0.9, where 1 is the maximum); conditions: HepG2 Attagene TRANS reporter, ERRa transactivation
# Sequence of Steroid hormone receptor ERR1 (Homo sapiens) (P11474 whole entry, looked up, the tested form may be a part): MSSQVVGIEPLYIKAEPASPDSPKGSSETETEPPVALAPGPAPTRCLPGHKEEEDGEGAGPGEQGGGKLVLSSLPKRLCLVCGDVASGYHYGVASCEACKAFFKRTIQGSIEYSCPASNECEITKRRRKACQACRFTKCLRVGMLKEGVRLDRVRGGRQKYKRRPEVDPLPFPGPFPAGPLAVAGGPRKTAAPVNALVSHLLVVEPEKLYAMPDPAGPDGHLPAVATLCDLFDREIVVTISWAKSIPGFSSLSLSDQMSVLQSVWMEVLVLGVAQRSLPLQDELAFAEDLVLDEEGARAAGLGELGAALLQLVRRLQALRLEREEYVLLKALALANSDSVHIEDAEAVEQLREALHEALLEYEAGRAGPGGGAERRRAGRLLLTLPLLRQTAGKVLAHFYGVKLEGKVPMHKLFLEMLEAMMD
# How it was run: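 Signal gain relative to DMSO for an ERRa-Gal4 chimeric receptor, read as reporter mRNA by RT-PCR/capillary electrophoresis. Human HepG2 liver cells, transient multiplex reporter transfection, 24 h chemical exposure.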
smiles,measurement,setting,value
CCCCCCCCC(=O)OCC,outcome,[1],inactive
same,outcome,[2],inactive
same,outcome,[3],inactive
same,outcome,[4],inactive
same,outcome,[5],inactive
same,outcome,[6],inactive
same,outcome,[7],inactive
same,outcome,[8],inactive
same,outcome,[9],inactive
same,outcome,[10],inactive
same,outcome,[11],inactive
same,outcome,[12],inactive
same,outcome,[13],inactive
same,outcome,[14],inactive
same,outcome,[15],inactive
CCC(C)OC(=O)c1ccc(O)cc1 (stereo not drawn),outcome,[1],inactive
same,AC50,[2],27.8 µM (active)
same,AC50,[3],100 µM (active)
same,outcome,[4],inactive
same,outcome,[5],inactive
same,outcome,[6],inactive
same,outcome,[7],inactive
same,outcome,[16],inactive
same,outcome,[9],inactive
same,outcome,[10],inactive
same,outcome,[11],inactive
same,AC50,[17],62.7 µM (active)
same,outcome,[18],inactive
same,AC50,[12],0.75 µM (active)
same,outcome,[19],inactive
same,outcome,[13],inactive
same,outcome,[15],inactive
CC(C)C1=CC2=CC[C@@H]3[C@](C)(CCC[C@@]3(C)C(=O)O)[C@H]2CC1,AC50,[1],71.2 µM (active)
same,AC50,[2],1.33 µM (active)
same,outcome,[3],inactive
same,AC50,[4],43.1 µM (active)
same,AC50,[5],169 µM (active)
same,outcome,[6],inactive
same,AC50,[7],25.9 µM (active)
same,AC50,[8],89.6 µM (active)
same,outcome,[9],inactive
same,AC50,[10],52.1 µM (active)
same,AC50,[11],0.551 µM (active)
same,AC50,[17],4.54 µM (active)
same,outcome,[18],inactive
same,AC50,[12],31.9 µM (active)
same,outcome,[19],inactive
same,outcome,[13],inactive
